T cruzi growth-1: inhibitors of T. cruzi proliferation. T. cruzi beta-gal in NIH3T3, GalScreen luminescence, 90 h. actives 5.9% (n = 77,000). inhibition, % at 8.34 µM;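 active means mean inhibition above about 93%, with at least 55% of replicates each passing it, limit read from the data, passing the limit was not always enough; inconclusive means only one of those two conditions holds; inactive means neither condition holds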
Pf Dd2 growth: P. falciparum Dd2 growth inhibition; SYBR Green, 72 h; stronger effect = lower value; activity change, % at 10 µM; actives 2.3% (n = 94,000); AID 1159554; in the data active means activity change below about -80%; inconclusive means no clear call, values can overlap the other calls
C diff growth: inhibitors of Clostridium difficile growth. growth activity, negative = inhibition, % at 16 µg/mL (by protocol). AID 1259249. Clostridium difficile clinical isolate growth, OD600, 24 h; stronger effect = lower value. actives 0.25% (n = 86,000);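 active means mean growth activity at or below -80% and every replicate also at or below -80%; inconclusive means mean at or below -80% but some replicate above -80%; inactive means mean growth activity above -80%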;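 further: 0% = DMSO wells and -100% = levofloxacin 16 µg/mL wells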
T cruzi growth-2: blocks T. cruzi growth in NIH3T3 host cells; T. cruzi beta-gal in NIH3T3, GalScreen luminescence, 90 h; AID 651739; actives 72% (n = 5,600); inhibition, % at 8.35 µM; shares compounds with T cruzi growth-1;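 active means mean replicate inhibition above about 95% and at least 55% of replicates individually reaching it, limit read from the data; inconclusive means only one of the two criteria is met; inactive means neither criterion is met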
T cruzi growth-3: inhibitors of T. cruzi proliferation; inhibition, % at 2.09 µM; shares compounds with T cruzi growth-1; actives 21% (n = 5,600); T. cruzi beta-gal in NIH3T3, GalScreen luminescence, 90 h;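 active means mean inhibition above about 95%, with at least 55% of replicates also reaching it, limit read from the data; inconclusive means meets just one of the two conditions; inactive means meets neither condition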;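 further: plate controls were neutral control median for no effect and positive control median for full effect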
NIH3T3 tox: NIH/3T3 (mouse) viability loss | AID 651742 | NIH/3T3 viability, CellTiter-Glo ATP luminescence, 90 h | cytotoxicity (signal decrease), % at 8.35 µM | shares compounds with T cruzi growth-1 | actives 14% (n = 5,600);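 active means mean signal decrease across replicates above about 35% based on untreated-well scatter, with enough replicates individually passing, limit read from the data; inconclusive means no rule stated though some were filed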;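 further: 0% = median of neutral control wells and 100% = median of positive control wells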
3T3 cytotox 2: NIH/3T3 (mouse) viability loss; shares compounds with T cruzi growth-1; NIH/3T3 viability, CellTiter-Glo ATP luminescence, 90 h; inhibition, % at 24.9 µM; actives 56% (n = 5,600); AID 651744;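 active means mean loss of cell viability signal at or above a set limit, and enough replicates individually reaching it; inconclusive means meets only the mean limit or only the replicate share; inactive means meets neither condition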;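 further: 0% = median of neutral control wells and 100% = median of positive control wells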
* hit, by the source's call; ? = inconclusive; · = no result given. Sampled rows, rich in hits. Any-hit rate of the full collection: about 6.8%.

SMILES	T cruzi growth-1	Pf Dd2 growth	C diff growth	T cruzi growth-2	T cruzi growth-3	NIH3T3 tox	3T3 cytotox 2
O=C([C@H]1[C@H](CO)[C@H]2Cn3c(cccc3=O)[C@@H]1N2CC1CC1)N1CCc2ccccc2C1	108*	·	-6	83	40	7	16
COc1ccc(-c2ccc3c(c2)[C@@H]2[C@@H](CCN2Cc2ccncc2)[C@@H](CO)N3)cc1	84	-79	47	·	·	·	·
COc1ccc(NC(=O)N(C)C[C@@H]2Oc3ccc(NC(=O)CCCCCC(=O)Nc4ccccc4N)cc3C(=O)N([C@H](C)CO)C[C@@H]2C)cc1	·	34	-1	·	·	·	·
Cc1ccc(S(=O)(=O)N(C)C[C@@H]2Oc3cc(C4=CCCC4)ccc3S(=O)(=O)N([C@@H](C)CO)C[C@H]2C)cc1	·	-61	2	·	·	·	·
CC(C)NC(=O)N[C@H]1CC[C@@H](CCNS(=O)(=O)c2ccc(Cl)cc2)O[C@@H]1CO	-66	-6	6	·	·	·	·
C[C@@H]1CCCCO[C@H](CN(C)C(=O)Nc2ccccc2)[C@H](C)CN([C@H](C)CO)C(=O)c2cc(NC(=O)Nc3ccc(F)cc3)ccc2O1	102*	-85*	·	104*	108*	-5	-26
COc1ccccc1C(=O)N1C[C@H]2[C@@H](c3ccccc31)[C@@H](CO)N2C(=O)Nc1ccccc1	19	18	25	·	·	·	·
COc1cccc(-c2ccc3c(c2)O[C@@H](CN(C)Cc2cccnc2)[C@@H](C)CN([C@@H](C)CO)S3(=O)=O)c1	95*	-28	-3	?	72	16	53*
C[C@H]1CN([C@@H](C)CO)C(=O)c2cc(C3=CCCCC3)cnc2O[C@H]1CN(C)Cc1cccc(F)c1	110*	-4	12	105*	6	22	35*
C[C@H](CO)N1C[C@H](C)[C@@H](CN(C)Cc2ccc(C(F)(F)F)cc2)Oc2ccc(NC(=O)Cc3ccccc3)cc2CC1=O	106*	-20	7	95	101*	-1	104*
CC(C)CC#Cc1ccc2c(c1)O[C@@H](CN(C)Cc1ccncc1)[C@H](C)CN([C@@H](C)CO)S2(=O)=O	132*	-80	15	97*	105*	26	103*
Cc1noc(C)c1S(=O)(=O)N(C)C[C@H]1OCCCC[C@@H](C)Oc2ccc(NS(=O)(=O)c3ccc(Cl)cc3)cc2C(=O)N([C@@H](C)CO)C[C@@H]1C	100*	-77	-4	107*	91	33	19
CO[C@H]1CN(C)C(=O)c2cc(NC(=O)Nc3cccc(F)c3)ccc2OC[C@H](C)N(C(=O)C2CC2)C[C@H]1C	-1	-37	-13	·	·	·	·
COc1ccc(S(=O)(=O)N[C@H]2C=C[C@@H](CC(=O)N3CCC(Cc4ccccc4)CC3)O[C@H]2CO)cc1	110*	-37	1	59	31	10	70*
C[C@H](C(=O)N(C)C[C@H]1OCc2ccccc2-c2c(n(C)c3ccccc23)C(=O)N([C@H](C)CO)C[C@H]1C)c1ccccc1	·	-57	2	·	·	·	·
C[C@H]1CN([C@@H](C)CO)C(=O)Cc2cc(NC(=O)Cn3cnnn3)ccc2O[C@@H]1CN(C)C(=O)Nc1ccc(F)cc1	0	35	·	·	·	·	·
Cc1noc(C)c1S(=O)(=O)N(C)C[C@H]1Oc2ccc(NC(=O)CCCCCC(=O)Nc3ccccc3N)cc2CC(=O)N([C@@H](C)CO)C[C@H]1C	·	-20	-6	·	·	·	·
CN1c2ccc(-c3ccccc3)cc2[C@@H]2[C@@H](CCN2C(=O)CN2CCOCC2)[C@@H]1CO	76	-1	0	·	·	·	·
COCC#Cc1ccc([C@H]2[C@H]3CN(C(=O)c4cccnc4)CC(=O)N3[C@H]2CO)cc1	·	18	0	·	·	·	·
CCCN(C)C[C@@H]1OCCCC[C@@H](C)Oc2ccc(NS(=O)(=O)c3ccc(F)cc3)cc2C(=O)N([C@@H](C)CO)C[C@@H]1C	86	-39	10	·	·	·	·
C[C@@H]1CCCCO[C@@H](CN(C)C(=O)Nc2ccc(F)cc2)[C@H](C)CN([C@@H](C)CO)C(=O)c2cc(NC(=O)Nc3ccccc3)ccc2O1	104	20	-2	·	·	·	·
COc1cccc(S(=O)(=O)N2CCC3(CC2)CN(C(=O)Nc2ccc(F)cc2)[C@@H](CO)c2[nH]c4cc(OC)ccc4c23)c1	·	-75	6	·	·	·	·

Assay outcomes as filed in PubChem.
